In one assay the target is Albumin (Bos taurus) (UniProt P02769). Description: compounds binding labelled BSA control protein – biochemical, small-molecule microarray, Alexa647 label, 635/667 nm fluorescence, artefact control for SMM control protein annotation, profiling panel (AID 1118).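 Note: score merges 667 nm emission intensity and signal-to-noise per printed compound spot.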 To be noted: BSA-A647 binding, fluorescence 635 nm, higher = more signal.
A short description of assay [1]: probe aXIP binding to arrayed compounds – biochemical, NeuroSMM set, 635/667 nm fluorescence, primary screen (AID 1119).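 Note: probe is the protein aXip251-270 applied at 1 µg/mL to compound-printed slides; binding of probe to printed compounds measured as 667 nm fluorescence plus signal to noise.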 To be noted: small-molecule microarray, higher = more signal, called active from +8 up or from −8 down.
Assay [2] in a line: probe aNOTCH3 binding on compound microarray – biochemical, small-molecule microarray, 635/667 nm fluorescence, primary screen (AID 1120).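 Note: probe is a biotin-tagged antibody raised against NOTCH3 rather than NOTCH3 protein; score merges spot fluorescence near 667 nm with spot signal to noise.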 To be noted: higher = more signal.
A short description of assay [3]: probe aNOTCH2 binding on compound microarray – biochemical, small-molecule microarray, 635/667 nm fluorescence, primary screen (AID 1121).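 Note: score merges feature fluorescence read at 667 nm with its signal to noise.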 To be noted: higher = more signal.
For assay [4], the target named is Carbonic anhydrase 2 (Homo sapiens) (UniProt P00918). The assay is described as follows: compounds binding carbonic anhydrase 2 – biochemical, small-molecule microarray, Alexa647-labelled CAII, profiling panel (AID 1122). To be noted: CAII-A647 binding fluorescence, higher = more signal.
Assay [5] can be described thus: COS7 lysate on small-molecule microarray, probe aHis, 635 nm (AID 1123).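 Note: z-score combines 667nm fluorescence intensity with signal-to-noise per printed compound spot.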 To be noted: COS7 cell lysate, fluorescence, higher = more signal.
Assay [6] in a line: probe aLAP1 signal on lysate-treated microarray – cell lysate, small-molecule microarray, COS7 lysate, primary screen (AID 1124).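 Note: lysate comes from COS7 cells expressing LAP1 and is applied at 0.3 µg/mL; score merges spot fluorescence near 667 nm with signal-to-noise over triplicate slides.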 To be noted: probe aLAP1, fluorescence, higher = more signal.
Another assay deals with Sam68 (KHDRBS1). The assay is described as follows: compounds binding KHDRBS1 protein – biochemical, small-molecule microarray, 635 nm fluorescence, primary screen (AID 1125).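 Note: score merges 667 nm channel intensity with signal to noise over triplicate slides.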 To be noted: higher = more signal.
Assay [7] concerns Chordin-like protein 2 (CHRDL2). The assay is described as follows: compounds binding chordin-like 2 – biochemical, small-molecule microarray, 635 nm fluorescence, primary screen (AID 1126).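 Note: printed compound slides probed with Chrdl2 protein at 4 µg/mL for 1 h at 4 C; score merges 667 nm emission intensity with signal to noise over three replicate slides.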 To be noted: fluorescence 635 nm, higher = more signal.
The target of assay [8] is Concanavalin-A (Canavalia ensiformis) (UniProt P02866). Description: compounds binding concanavalin A lectin – biochemical, small-molecule microarray, Alexa647 label, 635 nm, artefact control for SMM control protein annotation, primary screen (AID 1127).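 Note: z combines 667 nm emission intensity with signal-to-noise across three replicate slides.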 To be noted: ConA-A647 binding fluorescence, higher = more signal.
Sequence of Concanavalin-A (Canavalia ensiformis) (P02866 whole entry, looked up): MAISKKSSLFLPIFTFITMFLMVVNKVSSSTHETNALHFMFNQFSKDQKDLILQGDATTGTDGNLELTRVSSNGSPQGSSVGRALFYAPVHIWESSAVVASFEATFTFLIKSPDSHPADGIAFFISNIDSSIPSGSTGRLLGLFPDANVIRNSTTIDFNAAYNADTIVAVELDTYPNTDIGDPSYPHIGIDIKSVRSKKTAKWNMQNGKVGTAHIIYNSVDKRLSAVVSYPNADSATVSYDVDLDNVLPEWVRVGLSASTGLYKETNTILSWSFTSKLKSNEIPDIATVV

Experimental findings from PubChem BioAssay are described below.

The structures appear in SMILES notation. Activity calls are given as the source filed them.

Sequence of Albumin (Bos taurus) (P02769 whole entry, looked up): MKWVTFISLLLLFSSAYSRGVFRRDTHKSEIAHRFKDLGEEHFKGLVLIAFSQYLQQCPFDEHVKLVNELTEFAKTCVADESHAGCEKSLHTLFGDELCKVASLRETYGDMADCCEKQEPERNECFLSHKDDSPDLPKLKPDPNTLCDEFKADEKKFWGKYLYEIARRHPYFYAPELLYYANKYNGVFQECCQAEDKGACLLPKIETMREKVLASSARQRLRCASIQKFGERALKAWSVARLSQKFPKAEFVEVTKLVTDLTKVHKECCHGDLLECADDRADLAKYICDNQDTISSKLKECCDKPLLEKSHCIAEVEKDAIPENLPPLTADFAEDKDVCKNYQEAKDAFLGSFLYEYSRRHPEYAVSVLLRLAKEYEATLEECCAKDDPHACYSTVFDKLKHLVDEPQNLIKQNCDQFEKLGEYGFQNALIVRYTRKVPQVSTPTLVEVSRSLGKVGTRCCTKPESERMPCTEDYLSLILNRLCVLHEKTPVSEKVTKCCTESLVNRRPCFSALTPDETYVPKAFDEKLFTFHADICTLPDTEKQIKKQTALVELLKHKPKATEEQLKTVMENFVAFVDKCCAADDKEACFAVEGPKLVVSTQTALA

For the compound `CC(C)CN1C(=O)[C@@]2(Cc3ccccc31)c1ccccc1C(=O)N(Cc1ccccc1C(F)(F)F)[C@H]2c1ccc(CO)cc1`, the composite z-score in the assay with Albumin (Bos taurus) is -0.139; in assay [2] it was -0.172; in assay [3], -0.157; in assay [4], -0.381; in [5], -0.562; in assay [6] it was -0.438. Besides, the figures for the composite z-score (in the assay on Sam68 (KHDRBS1); in assay [7]; in assay [8]) were -2.12, -0.846 and 0.027, respectively. Besides, in assay [1], the composite Z-score is 0.174 (inactive).
Turning to `CCOC(=O)C[C@H]1[C@H](OC(=O)c2ccccc2-c2ccccc2)[C@@H](NC(=O)c2ccc3ccccc3n2)c2cc(OCCCO)ccc2N1C(=O)c1ccc2ccccc2n1`, the composite z-score in the assay with Albumin (Bos taurus) was 0.202; in assay [2], -0.0647; in assay [3] it was -0.0626; in assay [4] it was 0.0023; in assay [5], 0.626; in assay [6] it was -0.283. Also, the composite z-score in the assay on Sam68 (KHDRBS1) came out at 0.498; in [7], 0.422; in assay [8], 0.762. The composite Z-score in assay [1] is -0.293 (inactive).
In the case of `COCCOC(=O)N1C(=O)[C@@]2(c3cc(C#CC4=CCCCC4)ccc31)[C@H](C(=O)N1CCN(c3ncccn3)CC1)[C@H]1C(=O)O[C@H](c3ccccc3)[C@H](c3ccccc3)N1[C@@H]2c1ccc(O)cc1`, the composite z-score was 0.649 with Albumin (Bos taurus); 0.061 in [2]; -0.0304 in assay [3]; 0.541 in assay [4]; 1.09 in assay [5]; 0.615 in [6]. Also, the composite z-score was found to be 1.29 with Sam68 (KHDRBS1), 0.204 in assay [7] and 1.13 in [8]. Also, the composite Z-score in [1] was 0.215 (inactive).
With `C=C[C@@H](C)[C@H](OC(=O)Nc1ccc(SC)cc1)c1ccc(OCCO)cc1`, the composite z-score with Albumin (Bos taurus) is -0.145; in assay [2], 0.132; in [3] it was -0.259; in [4], 0.449; in [5], 0.476; in assay [6] it was -0.0181. The composite z-score in the assay with Sam68 (KHDRBS1) was -0.867; in assay [7], -0.61; in [8], -0.345. For the same compound, the composite Z-score in assay [1] is -0.109 (inactive).
With `CC(C)CN1C(=O)[C@@]2(c3ccc([N+](=O)[O-])cc3)CC(=O)N(CC34CC5CC(CC(C5)C3)C4)[C@@H]2c2ccc(CO)cc21`, the composite z-score with Albumin (Bos taurus) was 0.291; in assay [2], -0.0016; in assay [3] it was -0.189; in assay [4] it was 0.411; in assay [5] it was 0.0815; in assay [6] it was -0.0349. Also, the composite z-score in the assay with Sam68 (KHDRBS1) is -0.772; in [7] it was -1.52; in [8] it was 0.436. Further, the composite Z-score in assay [1] is -0.585 (inactive).
For `C=CC[C@]1(C(=O)N(C)C)N=C(c2ccc(OCCCO)cc2)O[C@H]1c1ccccc1N=[N+]=[N-]`, the composite z-score was determined as 1.07 in the assay with Albumin (Bos taurus); 0.266 in assay [2]; 0.0805 in [3]; 0.489 in [4]; 2.81 in [5]; 0.55 in assay [6]. In addition, the composite z-score with Sam68 (KHDRBS1) was 1.3; in assay [7], -0.811; in assay [8], 0.877. Further, the composite Z-score in [1] was 0.298 (inactive).
Consider `COc1ccc([Si](C)(C)[C@H]2[C@H](CCn3cc([C@H](O)c4ccccc4)nn3)O[C@@]3(C(=O)N(Cc4ccc(N5CCOC5=O)cc4)c4ccccc43)[C@@H]2C)cc1`, for which the composite z-score was -0.397 with Albumin (Bos taurus); -0.172 in assay [2]; -0.186 in assay [3]; -0.586 in assay [4]; -0.55 in assay [5]; -1.14 in [6]. Besides, the figures for the composite z-score (with Sam68 (KHDRBS1); in assay [7]; in assay [8]) were -0.426, -0.586 and -0.321, respectively. In addition, in assay [1], the composite Z-score is 0.486 (inactive).
As for `[N-]=[N+]=NCc1ccccc1C[C@]1(C(=O)NCC(O)CO)N=C(c2ccc(OCCCO)cc2)O[C@H]1c1ccccc1CN=[N+]=[N-]` (stereo not given in full), the composite z-score in the assay with Albumin (Bos taurus) was 0.801; in assay [2] it was 0.303; in assay [3], -0.108; in [4], 0.404; in assay [5] it was 3.05; in [6] it was 0.137. Also, the composite z-score in the assay on Sam68 (KHDRBS1) was 1.12; in assay [7] it was -0.86; in assay [8], 1.11. The composite Z-score in assay [1] is 0.496 (inactive).
Regarding `Cc1ccc(S[C@]2(C(=O)O)CC(=O)N(Cc3ccccc3Cl)[C@@H]2c2ccc(CO)cc2)cc1`, the composite z-score was 0.489 with Albumin (Bos taurus); -0.159 in assay [2]; -0.0519 in assay [3]; 0.75 in [4]; 1.72 in assay [5]; 0.591 in assay [6]. For the same compound, the composite z-score with Sam68 (KHDRBS1) is -0.503; in [7] it was -0.828; in assay [8], -0.503. In addition, the composite Z-score in assay [1] is -0.173 (inactive).
For the compound `O=C1O[C@@H](c2ccccc2)[C@@H](c2ccccc2)N2[C@@H](c3ccccc3OCCO)[C@]3(C(=O)Nc4ccc(C#CCCO)cc43)[C@@H](C(=O)N3CCN(c4ncccn4)CC3)[C@H]12`, the composite z-score is 0.717 with Albumin (Bos taurus); 0.0208 in [2]; -0.0811 in [3]; 0.298 in assay [4]; 2.09 in assay [5]; 0.176 in assay [6]. Also, the composite z-score is 1.19 with Sam68 (KHDRBS1), 0.0179 in assay [7] and 1.12 in assay [8]. In assay [1], the composite Z-score is 1.37 (inactive).
Take `COc1ccc([Si](C)(C)[C@H]2[C@H](CCn3cc([C@H](O)c4ccccc4)nn3)O[C@@]3(C(=O)N(Cc4ccc(N5CCC5=O)cc4)c4ccccc43)[C@@H]2C)cc1`: the composite z-score was 0.0383 with Albumin (Bos taurus); -0.0647 in assay [2]; -0.167 in assay [3]; 0.0133 in [4]; 0.418 in assay [5]; 0.142 in assay [6]. Moreover, the composite z-score in the assay with Sam68 (KHDRBS1) stood at 0.654; in [7] it was 0.786; in [8], 0.672. Further, the composite Z-score in assay [1] is -0.128 (inactive).
